An excerpt weighted towards active compounds, which were near 27% of everything screened.
CYP2C9 inh: human CYP2C9 inhibition | P11712 | CYP2C9 Supersomes, luciferin-H conversion, luminescence | inhibition, % at 5 µM | 20% of 96,000 active | AID 777;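 active means blocking of liver enzyme CYP2C9 beyond about 50% at 5 µM, limit read from the data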
Cav3 T inh: blocks human Cav3.2 T-type calcium channel; O95180; Cav3.2-expressing cells, Fluo-4 calcium fluorescence FDSS; hits give low values; 4% of 100,000 active; B-score at 10 µM;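 active means single-dose well whose peak fluorescence ratio is a statistical outlier from its plate by either plate-standardised score or position-corrected B-score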
CYP2C19 inhib: human CYP2C19 inhibition; inhibition, % at 5 µM; 21% of 96,000 active; CYP2C19 Supersomes, luciferin-H EGE luminescence, 30 min; P33261;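 active means CYP2C19 inhibition above a set limit at 5 µM in the primary screen, cut at about 50% in these data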
CYP2C19 act: cytochrome P450 2C19 (human) activation. P33261. recombinant CYP2C19, luciferin-H EGE luminescence; hits give high values; 0 = fully inhibited enzyme, 1 = untreated enzyme. activation factor at 5 µM. 96,000 tested, under 10 active;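 active means activation factor of at least 2 at 5 µM in the primary screen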
CYP2C9 activ: increases human cytochrome P450 2C9 activity. P11712. recombinant CYP2C9, luciferin-H conversion, luminescence; hits give high values; factor 1 = untreated enzyme, 0 = blocked. activation factor at 5 µM. 1.4% of 96,000 active;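 active means activation factor of 2 or more for CYP2C9 at a 5 µM dose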
Hits are given with their value; - = inactive; . = not tested or not shown.

SMILES	CYP2C9 inh	Cav3 T inh	CYP2C19 inhib	CYP2C19 act	CYP2C9 activ
Cc1cc(C)cc(N(CC(=O)NCc2ccco2)C(=O)CCC(=O)Nc2ccccn2)c1	-	-	61	-	-
Cc1cc(C)n(CC(O)Cn2c3ccccc3c3ccccc32)c(=O)n1 (stereo unspecified)	72	-	84	-	-
CC(=O)N1CSCC1C(=O)N1CCN(c2ccc(N3CCOCC3)nn2)CC1 (stereo unspecified)	-	-	-	-	-
CCN1C(=O)c2cccc3c(S(=O)(=O)Nc4c(C)n(C)n(-c5ccccc5)c4=O)ccc1c23	58	-	-	-	-
CC(=O)N1N=C(c2cccc(Cl)c2)OC1c1ccc(C(C)C)cc1 (stereo unspecified)	88.3	-	83.1	-	-
N#Cc1cc2c(=O)n3ccccc3nc2n(CCCN2CCOCC2)c1=O	-	-	69.0	-	-
COc1ccc(-n2c(SCC#N)nnc2-c2ccc(NS(=O)(=O)c3ccc(C)cc3)cc2)cc1	94	-	90	-	-
CC(C)(C)c1ccc(C(=O)N2CCC(=O)N(C(CO)Cc3ccccc3)CC2)cc1 (stereo unspecified)	.	-	.	.	.
COCCn1c(SCC(=O)NC(=O)NC(C)C)nc2ccccc21	-	-	-	-	-
Clc1ccc(C2[C@H]3CN(Cc4cccnc4)[C@H](c4ccccc4)C34CC2(c2cccnc2)C4)cn1 (stereo partly specified)	.	-	.	.	.
C#CCOCCOCCOCCNc1nc(N2CCN(C(=O)[C@H]([C@@H](C)CC)n3cc([C@@H](N)CC(C)C)nn3)CC2)nc(N2CCN(C(=O)[C@H]([C@@H](C)CC)n3cc([C@@H](N)CC(C)C)nn3)CC2)n1	.	-	.	.	.
CCOc1ccc2[nH]c(=O)c(CN(Cc3ccccc3OC)C(=O)c3ccccc3)cc2c1	-	-	-	-	-
CCCn1c(NCc2cccc(OC)c2O)nc2ccccc21	.	-	.	.	.
Cc1ccc(S(=O)(=O)N2CCOCC2)cc1C(=O)OCC(=O)N1c2ccccc2NC(=O)C1(C)C	-	-	-	-	-
N#Cc1c(N)nc(SCc2ccncc2)c(C#N)c1-c1cccs1	84	-	58	-	-
CC(=O)Nc1ccc(-c2nnc(SCc3c(C)cc(C)cc3C)n2C)cc1	-	-	-	-	-
Cc1ccc(NC2=Nc3ccccc3CC2)cc1	-	-	84	-	-
O=C(CN1C(=O)CSC1=O)N1CCc2ccccc2C1	-	-	-	-	-
O=C(Nc1ncccc1Cl)C1COc2ccccc2O1 (stereo unspecified)	-	-	-	-	-
COc1ccc(OC)c(S(=O)(=O)Nc2cccnc2)c1	-	-	-	-	-
CCN1C(=O)c2cccc3c(S(=O)(=O)NCc4ccccn4)ccc1c23	-	-	-	-	-
CCOC(=O)c1[nH]c2ccc(OC)cc2c1NC(=O)OC	-	-	-	-	-
O=C(CSc1nc2cc(Cl)ccc2s1)c1ccco1	-	-	89	-	-
O=S(=O)(Cc1ccccc1)N1CCCCCC1	-	-	66	-	-
CCOc1ccccc1NC(=O)NC1CCN(CC(=O)Nc2ccc3c(c2)OCCO3)CC1	-	-	59	-	-
SMILES	CYP2C9 inh	Cav3 T inh	CYP2C19 inhib	CYP2C19 act	CYP2C9 activ
CCc1ccccc1N1CSC2=C(C#N)C(c3ccccc3F)CC(=O)N2C1 (stereo unspecified)	94	-	82	-	-
O=C(CN1C(=O)C2CC=CCC2C1=O)NC1CCCc2ccccc21 (stereo unspecified)	-	-	-	-	-
COc1ccc(-c2nn(-c3ccccc3)cc2/C=N/N2C(=O)CSC2=S)cc1	-	-	-	-	-
CCOC(=O)C1=C(C)N=C2SC(C)C(=O)N2C1c1ccc(OCC)c(OCC)c1 (stereo unspecified)	61	-	54	-	-
CCC1Oc2ccc(C)cc2N(CC(=O)NCCC2=CCCCC2)C1=O (stereo unspecified)	-	-	99	-	-
CCOc1ccccc1C1CC(=O)NC2=C1C(=O)CC(C)(C)C2 (stereo unspecified)	-	.	-	-	-
Cc1ccc(S(=O)(=O)Cc2ccc(C(=O)NCc3cccs3)o2)cc1	72	-	-	-	-
CCOc1ccc2[nH]c3c(N4CCN(c5ccccn5)CC4)ncnc3c2c1	69	-	80	-	-
Cn1cc(C(=O)Nc2ccc(F)c(F)c2)cn1	-	-	-	-	-
Cc1cccc(N2CCN(C(=O)CCCOc3ccccc3)CC2)c1C	80.9	-7.67	74.7	-	-
Cc1c(NS(=O)(=O)c2ccc3c(c2)n(C)c(=O)n3C)c(=O)n(-c2ccccc2)n1C	-	-	-	-	-
O=C(c1ccc(C(=O)N2CCCc3ccccc32)s1)N1CCCc2ccccc21	-	-7.82	50.3	-	-
CC(C)C(=O)c1cn(CC(=O)N2CCCc3ccccc32)c2ccccc12	74.1	-	-	-	-
c1nc(N2CCN(Cc3ccc4c(c3)OCO4)CC2)c2[nH]cnc2n1	-	-	-	-	-
CCOC(=O)N1CCN(C(=O)c2ccc(N3CCCC3=O)cc2)CC1	-	-	-	-	-
Cc1nc2c(cc(Oc3ccc(S(=O)(=O)N4CCOCC4)cn3)c3ccsc32)s1	90.0	-	84.2	-	-
CCN(CC(=O)Nc1ccc([N+](=O)[O-])cc1OC)c1ccccc1	78	-	53	-	-
Cc1nc(Nc2ccc(S(N)(=O)=O)cc2)oc1C	-	-	-	-	-
CCN(CC)CCNc1ncnc2c1[nH]c1ccc(OC)cc12	.	-	.	.	.
CCOn1c(=O)c(=O)n(OCc2ccccc2)c2ccccc21	-	-	-	-	-
O=C(NCc1cccnc1)c1nnc(Cc2ccc(F)cc2)o1	-	.	78.2	-	-
CCCCCn1c(CN(C)Cc2ccccc2)nc2c1c(=O)n(C)c(=O)n2C	100	-	82	-	-
CC(C)c1nc(SCC(=O)Nc2ccc3c(c2)OCO3)n[nH]1	-	-	73.3	-	-
O=c1c2sc3nc(N4CCOCC4)c4c(c3c2ncn1CCc1ccccc1)CCCC4	61	.	52	-	-
O=c1ccn(Cc2ccccc2)c2ccccc12	.	-	.	.	.
SMILES	CYP2C9 inh	Cav3 T inh	CYP2C19 inhib	CYP2C19 act	CYP2C9 activ
Cc1noc(C)c1S(=O)(=O)N1CCCCC1	-	-	-	-	-
COc1ccc(N2CCN(CCCNS(=O)(=O)c3c(C)noc3/C=C/N(C)C)CC2)cc1	61.9	-	-	-	-
CS(=O)(=O)N1CCN(Cc2ccc(C(F)(F)F)cc2)CC1	-	.	-	-	-
CC(C)(C)c1nc(N2CCN(C(=O)c3ccco3)CC2)c2nnn(Cc3ccccc3)c2n1	-	-7.2	-	-	-
Brc1cnc(N2CCOCC2)nc1N1CCCCC1	-	-	58.3	-	-
CN(C)S(=O)(=O)c1cccc(C(=O)N(Cc2ccc(F)cc2)Cc2ccco2)c1	51	-4.5	-	-	-
CCN(CC)C(=O)CN1C(=O)COCC1=O	-	-	-	-	-
CC(C)c1ccc(/C=C/C(=O)n2nnc3ccccc32)cc1	-	.	-	-	-
COc1cc(/C=N/N2CCN(c3ccccc3OC)CC2)ccc1O	-	-	-	-	-
S=C(NCc1ccco1)N1CCN(C(c2ccccc2)c2ccccc2)CC1	72	-	-	-	-
C=CCN1C(c2ccccc2)=CS/C1=C(\C#N)c1nnc2n1CCCCC2	-	-	83	-	-
O=C(Cn1nnc(-c2ccccc2F)n1)NCCc1ccccc1	-	-	70	-	-
CCN(CC)CCN(C)Cc1ccc(Br)cc1	-	-	-	-	-
